Outcome and AC50 data for 4 compounds are collected here from PubChem BioAssay (EPA / NIEHS).

The term AC50 denotes the concentration at which the activity in the assay is half-maximal.

Test [1] has as its target Adenosine receptor A1 (Bos taurus) (UniProt P28190). Briefly: NVS_GPCR_bAdoR_NonSelective: NovaScreen (NVS) G Protein-Coupled Receptor Assay for bovine Adenosine Receptor (AdoR), Non-selective Binding (AID 2283244). The procedure, abridged:
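Cell-free binding with membranes from bovine striatum: radioligand displaced by test chemical, read after 1 h by filtration and scintillation. Single-point 25 uM duplicate primary, 50 uM top concentration in follow-up curves, DMSO baseline.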

In test [2] the target is human Serotonin, 5-Hydroxytryptamine Receptor 2A (5HT2A), HTR2A (gene 3356) (UniProt P28223). Briefly: NVS_GPCR_h5HT2A: NovaScreen (NVS) G Protein-Coupled Receptor Assay for human Serotonin, 5-Hydroxytryptamine Receptor 2A (5HT2A) (AID 2283249). The method, then:
NVS_GPCR_h5HT2A is a biochemical, single-readout assay that uses extracted gene-proteins from Human cortex in a tissue-based cell-free assay. Measurements were taken 1.5 hours after chemical dosing in a 48-well plate.NVS_GPCR_h5HT2A is one of one assay component(s) measured or calculated from the NVS_GPCR_h5HT2A assay. It is designed to make measurements of radioligand binding, a form of binding reporter, as detected with scintillation counting signals by Filter-based radiodetection technology.Data from the assay component NVS_GPCR_h5HT2A was analyzed into 1 assay endpoint. This assay endpoint, NVS_GPCR_h5HT2A, was analyzed in the positive analysis fitting direction relative to DMSO as the negative control and baseline of activity. […] Furthermore, this assay endpoint can be referred to as a primary readout, because the performed assay has only produced 1 assay endpoint. […]
Binding assays used specific radioligands (tritiated, iodinated) with non-radioactive competitive displacement ligands in agonist or antagonist protocols (as indicated) and various reference compounds and inhibitors to titrate specific binding to receptors and transporters. Most enzyme assays (CYPs, kinases, phosphatases, proteases, HDACs) used recombinant protein and specific substrates (fluorescence mostly, some colorimetric and radioactive) and inhibitors, followed by a biochemical separation of substrate and product. […]

The target of test [3] is human Serotonin, 5-Hydroxytryptamine Receptor 5A (5HT5A), HTR5A (gene 3361) (UniProt P47898). Briefly: NVS_GPCR_h5HT5A: NovaScreen (NVS) G Protein-Coupled Receptor Assay for human Serotonin, 5-Hydroxytryptamine Receptor 5A (5HT5A) (AID 2283251). The essentials:
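Membranes from HEK293 cells, radioligand binding read by filtration and scintillation after 1 h. Single-concentration duplicate testing at 25 uM, then concentration-response for actives; positive-direction fitting relative to DMSO.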

The target in test [4] is human Serotonin, 5-Hydroxytryptamine Receptor 7 (5HT7), HTR7 (gene 3363) (UniProt P34969). Description: NVS_GPCR_h5HT7: NovaScreen (NVS) G Protein-Coupled Receptor Assay for human Serotonin, 5-Hydroxytryptamine Receptor 7 (5HT7) (AID 2283255).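 Further: hits reduce specific radioligand binding relative to DMSO.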 The essentials:
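Filter-bound radioactivity counted after 1 h, with loss of specific radioligand binding fitted against DMSO. Membrane protein came from CHO cells expressing human 5HT7. Chemicals were tested first at 25 uM in duplicate, then in concentration series if active.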

Results filed as inconclusive are left out. Activity calls are given as the source filed them. How the source made its calls: active means hit-call score of the fitted dose curve at least 0.9, where 1 is the maximum; inconclusive means response in the unintended direction; inactive means score below 0.9.

Chain of human Serotonin, 5-Hydroxytryptamine Receptor 5A (5HT5A), HTR5A (gene 3361) (P47898 whole entry, looked up): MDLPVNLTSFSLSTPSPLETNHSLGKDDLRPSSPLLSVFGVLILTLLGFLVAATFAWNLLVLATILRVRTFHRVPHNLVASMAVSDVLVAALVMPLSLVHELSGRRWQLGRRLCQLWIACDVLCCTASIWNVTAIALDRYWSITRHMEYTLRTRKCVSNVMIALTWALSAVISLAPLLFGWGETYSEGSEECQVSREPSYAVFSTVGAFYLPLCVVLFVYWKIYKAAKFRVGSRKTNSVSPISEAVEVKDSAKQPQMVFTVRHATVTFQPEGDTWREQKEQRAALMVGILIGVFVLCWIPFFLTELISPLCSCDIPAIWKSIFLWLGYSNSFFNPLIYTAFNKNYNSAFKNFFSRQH
Chain of human Serotonin, 5-Hydroxytryptamine Receptor 7 (5HT7), HTR7 (gene 3363) (P34969 whole entry, looked up): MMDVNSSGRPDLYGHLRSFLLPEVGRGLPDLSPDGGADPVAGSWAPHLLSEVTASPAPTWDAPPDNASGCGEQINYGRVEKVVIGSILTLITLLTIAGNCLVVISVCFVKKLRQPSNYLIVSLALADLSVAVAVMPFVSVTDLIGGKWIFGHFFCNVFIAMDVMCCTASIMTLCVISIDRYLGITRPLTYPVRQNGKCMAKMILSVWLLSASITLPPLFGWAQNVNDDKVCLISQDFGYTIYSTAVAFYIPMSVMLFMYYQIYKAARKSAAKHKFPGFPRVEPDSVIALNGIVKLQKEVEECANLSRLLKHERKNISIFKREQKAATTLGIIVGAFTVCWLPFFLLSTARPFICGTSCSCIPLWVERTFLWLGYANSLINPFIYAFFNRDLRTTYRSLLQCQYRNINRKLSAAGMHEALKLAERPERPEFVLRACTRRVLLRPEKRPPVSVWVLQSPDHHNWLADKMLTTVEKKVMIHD
Chain of Adenosine receptor A1 (Bos taurus) (P28190 whole entry, looked up): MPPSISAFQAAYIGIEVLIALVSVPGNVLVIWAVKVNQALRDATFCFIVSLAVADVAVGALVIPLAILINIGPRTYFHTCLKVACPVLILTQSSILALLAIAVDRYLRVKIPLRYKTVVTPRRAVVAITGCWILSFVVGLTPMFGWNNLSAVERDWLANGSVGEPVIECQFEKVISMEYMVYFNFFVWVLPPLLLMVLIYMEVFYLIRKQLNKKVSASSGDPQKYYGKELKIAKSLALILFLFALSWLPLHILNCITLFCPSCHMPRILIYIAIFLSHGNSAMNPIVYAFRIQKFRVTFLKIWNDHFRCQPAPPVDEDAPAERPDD
Chain of human Serotonin, 5-Hydroxytryptamine Receptor 2A (5HT2A), HTR2A (gene 3356) (P28223 whole entry, looked up): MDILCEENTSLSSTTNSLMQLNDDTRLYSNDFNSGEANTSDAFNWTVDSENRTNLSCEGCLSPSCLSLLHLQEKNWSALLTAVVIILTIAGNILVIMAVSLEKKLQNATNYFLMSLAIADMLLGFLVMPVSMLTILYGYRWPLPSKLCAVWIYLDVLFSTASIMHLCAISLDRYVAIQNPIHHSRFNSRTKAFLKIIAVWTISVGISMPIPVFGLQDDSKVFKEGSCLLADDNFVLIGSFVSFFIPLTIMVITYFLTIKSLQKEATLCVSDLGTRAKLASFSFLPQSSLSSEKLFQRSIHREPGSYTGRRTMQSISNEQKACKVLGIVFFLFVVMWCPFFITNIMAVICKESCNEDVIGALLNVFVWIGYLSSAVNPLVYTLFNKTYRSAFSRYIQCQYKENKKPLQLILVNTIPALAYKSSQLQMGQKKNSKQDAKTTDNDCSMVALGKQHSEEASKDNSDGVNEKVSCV

In the case of `CC(C)(C)c1ccccc1O`, the call in test [1] was inactive.

As to `CC(C)O.CC(C)O.OCCN(CCO)CCO.OCCN(CCO)CCO.[Ti]`, the result in test [2] was inactive.

As to `O=C(O)C1(c2ccc3c(c2)OC[C@H](Cc2ccc(-c4ccccc4)cc2)[C@H]3O)CCCC1`, in test [3], the call was inactive.

For the compound `CCCCCCCCCCCCc1cccc(S(=O)(=O)O)c1`, the half-maximal activity concentration (AC50) was 13.7 µM (active) in test [3] and 14.3 µM (active) in test [4].
